Bioassay records deposited in PubChem BioAssay by several laboratories.
MRP reversal – MRP-mediated drug resistance reversal. H69AR cells + 2 uM doxorubicin, CellTiter-Glo, 72 h. differential viability (reversal), % at 10 µM. 0.04% of 85,000 active. AID 602;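 active means viability drop by adding the cancer drug above about 55%, with treated viability meeting a 40% cutoff, limit read from the data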;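 further: larger differential means the compound sensitizes cells more to doxorubicin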
CYP2C9 activ – activators of human CYP2C9. P11712. recombinant CYP2C9, luciferin-H conversion, luminescence; hits give high values; factor 1 = untreated enzyme, 0 = blocked. activation factor at 5 µM. 1.4% of 96,000 active. AID 1024;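 active means activation factor of 2 or more for CYP2C9 at a 5 µM dose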
CYP2C19 inhib – human CYP2C19 inhibition; CYP2C19 Supersomes, luciferin-H EGE luminescence, 30 min; inhibition, % at 5 µM; 21% of 96,000 active; AID 778;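 active means CYP2C19 inhibition above a set limit at 5 µM in the primary screen, cut at about 50% in these data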
Target sequence (P33261 whole entry, looked up): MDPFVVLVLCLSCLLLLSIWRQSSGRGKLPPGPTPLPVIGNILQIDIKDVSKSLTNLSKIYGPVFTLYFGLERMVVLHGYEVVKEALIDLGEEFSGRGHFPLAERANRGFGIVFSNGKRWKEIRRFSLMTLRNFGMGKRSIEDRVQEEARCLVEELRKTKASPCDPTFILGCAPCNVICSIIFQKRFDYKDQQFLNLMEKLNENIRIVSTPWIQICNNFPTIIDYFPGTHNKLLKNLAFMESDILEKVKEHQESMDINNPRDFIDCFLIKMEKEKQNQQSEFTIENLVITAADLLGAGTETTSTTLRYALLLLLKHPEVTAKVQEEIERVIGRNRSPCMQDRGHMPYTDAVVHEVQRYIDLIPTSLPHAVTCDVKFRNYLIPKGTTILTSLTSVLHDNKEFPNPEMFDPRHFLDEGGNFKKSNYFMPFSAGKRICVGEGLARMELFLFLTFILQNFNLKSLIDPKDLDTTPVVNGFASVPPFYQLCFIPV
CYP2C19 activ – cytochrome P450 2C19 (human) activation; P33261; recombinant CYP2C19, luciferin-H EGE luminescence; hits give high values; 0 = fully inhibited enzyme, 1 = untreated enzyme; activation factor at 5 µM; 96,000 tested, under 10 active; AID 1025;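 active means activation factor of at least 2 at 5 µM in the primary screen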
CYP2C9 inhib – human CYP2C9 inhibition; P11712; CYP2C9 Supersomes, luciferin-H conversion, luminescence; inhibition, % at 5 µM; 20% of 96,000 active;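 active means blocking of liver enzyme CYP2C9 beyond about 50% at 5 µM, limit read from the data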
MRP-1 activ – activators of MRP-1 | H69AR cells + doxorubicin, viability rescue, CellTiter-Glo | viability increase, % at 10 µM | 0.61% of 140,000 active | AID 799;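 active means viability gain under doxorubicin at or above a set limit, the compound median plus 3 SD, cut at about 4.7% in these data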;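 further: MRP-1 overexpressing cells given doxorubicin 25 µM after compound pretreatment; 18-22 h compound pretreatment then 72 h with doxorubicin before readout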
Of the large screens only hits and unclear results are named; the others gave an inactive call. An excerpt weighted towards active compounds, which were near 21% of everything screened.

CC1CCCN(Cc2cnc(Cl)s2)C1 (configuration not stated)	CYP2C19 inhib 53.1 (no result: MRP reversal)
Cc1ccc(CCNC(=O)C2CCN(S(=O)(=O)c3ccc4c(c3)CCC(=O)N4)CC2)cc1	none (no result: MRP reversal)
COc1ccc(-n2nc3c(c2NC(=O)C2CCCC2)CS(=O)C3)cc1 (configuration not stated)	none
NS(=O)(=O)c1ccc(CCNc2ncnc3sccc23)cc1	CYP2C19 inhib 83
CN1C(=O)N(C)C2(c3ccccc3)N(C(C)(C)C)C(=O)NC12c1ccccc1 (configuration not stated)	none (no result: MRP reversal, CYP2C9 activ, CYP2C19 inhib, CYP2C19 activ, CYP2C9 inhib)
Cc1ccc(NS(=O)(=O)c2ccc(NC(=O)C(C)Sc3ccc(Cl)cc3)cc2)c(C)c1 (configuration not stated)	none (no result: MRP reversal, CYP2C9 activ, CYP2C19 inhib, CYP2C19 activ, CYP2C9 inhib)
O=C(OCCCCN1C(=O)c2ccccc2C1=O)c1ccc(Br)o1	CYP2C9 inhib 55.1
Nc1nc(SCC(=O)NCc2ccccc2)n[nH]1	none
O=C(Nc1ccc2ccccc2c1)c1cnccn1	CYP2C19 inhib 56
O=C(Nc1ccon1)c1cc2c(s1)CCCCCC2	CYP2C19 inhib 55, CYP2C9 inhib 69
O=C1C2CC=C(Cl)CC2C(=O)N1CCC[n+]1cccc2ccccc21 (configuration not stated)	none (no result: MRP reversal, CYP2C9 activ, CYP2C19 inhib, CYP2C19 activ, CYP2C9 inhib)
O=C(NCC1CCCO1)c1ccc(COCC(F)(F)C(F)F)cc1 (configuration not stated)	none
O=C1CCCCCN1CSc1nc2ccccc2s1	none
Fc1cc(F)c(F)c(SCCc2ccncc2)c1F	CYP2C19 inhib 81, CYP2C9 inhib 74
O=S(=O)(c1ccc(Cl)s1)N1CCC(Cc2ccccc2)CC1	CYP2C9 inhib 68
CC(C)C(=O)Nc1nnc(SCC(=O)NCc2ccco2)s1	none (no result: MRP reversal, CYP2C9 activ, CYP2C19 inhib, CYP2C19 activ, CYP2C9 inhib)
Cc1cc(-c2nsc(=O)o2)c(S(C)(=O)=O)s1	none
CC(=O)c1ccc(Nc2cc(C)nc3nc(C)nn23)cc1	none (no result: CYP2C9 activ, CYP2C19 inhib, CYP2C19 activ, CYP2C9 inhib)
CCS(=O)(=O)N1CCCC(C(=O)NCCc2ccc(OC)c(OC)c2)C1 (configuration not stated)	none
CC(=O)NC(N1CCCCC1)C(F)(F)C(F)(F)C(F)(F)C(F)F (configuration not stated)	CYP2C19 inhib 98.8, CYP2C9 inhib 65.0
O=C1N=C(N2CCN(c3ccccc3)CC2)S/C1=C\c1cn[nH]c1-c1ccccc1	none (no result: MRP reversal, CYP2C9 activ, CYP2C19 inhib, CYP2C19 activ, CYP2C9 inhib)
COc1cc(C2C(C#N)=C(N)Oc3cc(N(C)C)ccc32)cc2c1OCO2 (configuration not stated)	CYP2C19 inhib 51, CYP2C9 inhib 55
CCOc1ccc2c(c1)C(=NNC(=O)c1ccncc1)c1cc(OCC)ccc1-2	none (no result: MRP reversal, CYP2C9 activ, CYP2C19 inhib, CYP2C19 activ, CYP2C9 inhib)
O=C(O)c1ccccc1NC(=O)C1CCCO1 (configuration not stated)	none
N#CC1=C(N)Oc2ccc3ccc(O)cc3c2C1c1ccsc1 (configuration not stated)	none (no result: MRP reversal, CYP2C9 activ, CYP2C19 inhib, CYP2C19 activ, CYP2C9 inhib)
CCN1C(C(=O)c2ccccc2)=C(Nc2ccccc2C)c2ccccc2S1(=O)=O	none (no result: MRP reversal, CYP2C9 activ, CYP2C19 inhib, CYP2C19 activ, CYP2C9 inhib)
O=C(c1ccccc1F)N1CCN(c2ccccc2)CC1	CYP2C19 inhib 50
NC(=O)C1(N2CCCCC2)CCN(C(=O)CSc2nc3ccccc3s2)CC1	CYP2C19 inhib 78, CYP2C9 inhib 79
CCOc1ccc(CN(C(=O)c2oc3cc(C)ccc3c2C)C2CCS(=O)(=O)C2)cc1 (configuration not stated)	CYP2C19 inhib 73.3, CYP2C9 inhib 87.0
CSc1nc(=O)n(-c2ccccc2)c(C)c1C(C)=O	none
CCSc1ccccc1C(=O)N1CCCC1	none
O=C(O)CCCC(=O)Nc1ccccc1C(=O)N1CCCC1	none
O=C(OCc1nnc(-c2ccccc2)o1)c1ccc2ccccc2n1	none
CCCCN(Cc1ccccc1)C(=O)C1CCCN(S(=O)(=O)c2cnc[nH]2)C1 (configuration not stated)	CYP2C19 inhib 63
CC(CN1CCCC(C(N)=O)C1)c1ccccc1 (configuration not stated)	none (no result: MRP reversal)
O=C1CC(c2ccccc2)CN1C(=O)c1ccccc1 (configuration not stated)	CYP2C19 inhib 51.6
CC(=O)NC(CC(=O)Nc1ccc(S(=O)(=O)N2CCCCC2)cc1)c1ccccc1 (configuration not stated)	CYP2C19 inhib 69, CYP2C9 inhib 74 (no result: MRP reversal)
COc1ccccc1N1CCN(C(=O)c2cc3cc(Br)ccc3oc2=O)CC1	CYP2C19 inhib 59.2
CCn1nc(C(=O)Nc2nc3ccccc3[nH]2)c2ccccc2c1=O	none (no result: MRP reversal, CYP2C9 activ, CYP2C19 inhib, CYP2C19 activ, CYP2C9 inhib)
Cc1ccnc(NC2(C(F)(F)F)N=C(c3ccccc3)NC2=O)c1 (configuration not stated)	none (no result: MRP reversal)
N#Cc1c(-c2ccccc2)ccnc1Oc1ccccc1	CYP2C19 inhib 53 (no result: MRP reversal)
O=C(Nc1nc(=S)ss1)c1c(F)cccc1F	CYP2C9 inhib 80 (no result: MRP reversal)
O=C(c1c(F)cccc1F)N1CCN(c2ncccn2)CC1	CYP2C9 inhib 65.3
Cc1nn(C(=O)c2nn(C)cc2Cl)c(C)c1Br	none (no result: MRP reversal, CYP2C9 activ, CYP2C19 inhib, CYP2C19 activ, CYP2C9 inhib)
CC(=O)OC(C(=O)N1CCN(c2ccc(F)cc2)CC1)c1ccccc1 (configuration not stated)	none (no result: CYP2C9 activ, CYP2C19 inhib, CYP2C19 activ, CYP2C9 inhib)
CC1CCN(c2c([N+](=O)[O-])c(=O)oc3ccccc23)CC1	none (no result: MRP reversal, CYP2C9 activ, CYP2C19 inhib, CYP2C19 activ, CYP2C9 inhib)
CCCC1(CCC)C(=O)NC(=NCCc2ccc(OC)c(OC)c2)NC1=O	none (no result: MRP reversal, CYP2C9 activ, CYP2C19 inhib, CYP2C19 activ, CYP2C9 inhib)
C[C@H](NC(=O)C1(c2ccccc2)CCN(C(=O)[C@H]2CSCN2C(=O)OC(C)(C)C)CC1)C(=O)O	none
CCOc1ccccc1C(=O)N1CCN=C1SCc1cccnc1	CYP2C19 inhib 63.7
COc1ccc(S(=O)(=O)N2CCC(N3CCCCC3)CC2)cc1	none
Cc1[nH]c2ccccc2c1NC(=O)CN1CCN(Cc2ccc3c(c2)OCO3)CC1	none
COc1c(S(=O)(=O)N2CCCCC2)ccc2c(S(=O)(=O)N3CCCCC3)cccc12	none (no result: CYP2C9 activ, CYP2C19 inhib, CYP2C19 activ, CYP2C9 inhib, MRP-1 activ)
CCOC(=O)c1cnn(-c2ccccc2)c1NC(=O)c1ccc(C)cc1	none
Cc1cc(=O)oc(C)c1C(=O)NCCc1ccc(F)cc1	none
COc1ccc(S(=O)(=O)N2CCC(C(=O)NCCc3ccc4c(c3)OCO4)CC2)cc1	CYP2C9 activ 2.1, CYP2C19 inhib 86
Cc1c(O)c2c(=O)n(-c3ccccc3)c(-c3ccccc3)cc2oc1=O	none (no result: MRP reversal, CYP2C9 activ, CYP2C19 inhib, CYP2C19 activ, CYP2C9 inhib)
c1ccc(COc2cccc(CN3CCN(c4ccccn4)CC3)c2)cc1	CYP2C9 inhib 70
CC(=O)c1ccc(NC(=O)c2ccn[nH]2)cc1	CYP2C9 inhib 69
COc1ccc(NC(=O)CN2CCC(n3c(C)nc4cc(F)ccc43)CC2)c(OC)c1	none
CCCCCNC(=O)c1cc(S(=O)(=O)N2CCCC2)ccc1F	none (no result: MRP reversal, CYP2C9 activ, CYP2C19 inhib, CYP2C19 activ, CYP2C9 inhib)
O=C(c1ccncc1)N1CCN(c2cccc(C(F)(F)F)c2)CC1	CYP2C19 inhib 100, CYP2C9 inhib 92
O=C(NCCc1ccc(Cl)cc1)C1CCC(=O)N1C1CCCC1 (configuration not stated)	CYP2C9 activ 2.3
COc1ccc2oc(-c3ccc(C)c(NC(=O)c4ccc(N5CCOCC5)c([N+](=O)[O-])c4)c3)nc2c1	none (no result: MRP reversal)
Cc1ccc(NC(=O)CNS(=O)(=O)c2cccs2)cc1F	none (no result: CYP2C9 activ, CYP2C19 inhib, CYP2C19 activ, CYP2C9 inhib)
c1ccc(COc2ccc(OCCCCN3CCCCC3)cc2)cc1	none
CC(C)c1ccc(-c2cc(C(=O)N3N=C(C(F)F)CC3(O)C(F)F)c3ccccc3n2)cc1 (configuration not stated)	CYP2C9 inhib 100.3 (no result: MRP reversal)
